Source: PubChem BioAssay AID504604 (National Center for Advancing Translational Sciences (NCATS), 2011)
Active and inactive are the calls of the source. The call rests on the fitted dose curve; in most records, active means well fitted inhibition curve with a large enough effect; inconclusive means small, poorly fitted or top-dose-only effect; inactive means flat fitted curve, though single readings scatter.

Test: Quantitative high throughput screen to test activity of anti-malarial compounds in the Dd2 strain of Plasmodium Falciparum
Conditions: P. falciparum Dd2 in RBCs, SYBR Green growth, 72 h
Source text: NIH Molecular Libraries Probe Production Network [MLPCN] NIH Chemical Genomics Center [NCGC] MLPCN Grant: R21 NS059500 Assay Provider: David Fidock and Eric Ekland, Columbia University The goal of this screen is to measure the ability of a set of anti-malarial compounds to inhibit the Dd2 strain of P. falciparum. These compounds have been screened in a delayed death phenotype assay and have been identified as inhibitors of the delated death phenotype, by inhibiting the development of the apicoplast in the malarial parasite Plasmodium falciparum (described below) The biochemical processes that make this organelle essential for erythrocytic stage parasites are not well understood. However, antibiotics, such as azithromycin and tetracycline, which target the apicoplast translational machinery, have a potent antimalarial effect. […] We have developed a cell-based assay that measures parasite growth based on the expression of an integrated copy of a firefly luciferase reporter. To detect small molecules that cause this 'delayed death' phenotype, erythrocytes infected with the luciferase-expressing parasites were incubated with compounds for either one or two generations, corresponding to 48 and 96 hours, respectively. […] Growth inhibition is detected by a decrease in luciferase activity […]

Structure (SMILES): C[C@@H]1CN([C@@H](C)CO)C(=O)c2cc(NC(=O)Nc3ccccc3)ccc2O[C@@H](C)CCCCO[C@H]1CN(C)C(=O)Oc1ccccc1
- Potency: 8.96 µM (active)

Structure (SMILES): COc1ccc(COC[C@H](C)N2C[C@@H](C)[C@H](CN(C)S(=O)(=O)c3ccc(F)cc3)OCCCC[C@H](C)Oc3ccc(NC(=O)Nc4ccccc4)cc3C2=O)cc1
- Potency: 0.0142 µM (active)
